According to PubChem BioAssay:
The source made the active and inactive calls. Unless noted, no rule for the calls is given here.

Experiments:
[1] = A549 cell viability effects, profiling panel, calcein-AM fluorescence, 48 h, basal (AID 1162); details: higher = more signal; also: test concentration not given here
[2] = adipocyte viability effects, profiling panel, cell-based, 3T3-L1 adipocytes, calcein-AM fluorescence, 48 h, basal (AID 1163); details: 3T3-L1 adipocytes viability, higher = more signal; also: test concentration not given here
[3] = HepG2 cell viability effects, profiling panel, calcein-AM fluorescence, 48 h, basal (AID 1164); details: higher = more signal; also: test concentration not given here
[4] = MM1S cell viability effects, profiling panel, calcein-AM fluorescence, 48 h, basal (AID 1165); details: higher = more signal;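 also: viability of MM1S multiple myeloma cells under basal unstimulated conditions; test concentration not given here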
[5] = basal RPMI8226 viability, no added stimulus, profiling panel, cell-based, calcein-AM fluorescence, 48 h, PK04 Diversity Set (AID 1166); details: RPMI8226 myeloma viability, higher = more signal;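 also: cells grown under basal conditions without added stimulus; test concentration not given here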
[6] = basal HepG2 mitochondrial membrane potential changes, profiling panel, cell-based, JC-1 fluorescence, 24 h, 100 nL compound (AID 1167); details: higher = more signal; also: test concentration not given here
[7] = basal 3T3-L1 adipocyte mitochondrial potential changes, profiling panel, cell-based, JC-1 fluorescence, 3T3-L1 adipocytes, 24 h, 100 nL compound (AID 1168); details: JC-1 mitochondrial fluorescence, higher = more signal, called active from +8 up or from −8 down; also: test concentration not given here
[8] = basal RPMI8226 mitochondrial membrane potential changes, profiling panel, cell-based, JC-1 fluorescence, 24 h, 100 nL compound (AID 1169); details: RPMI8226 myeloma, JC-1 mitochondrial potential fluorescence, higher = more signal; also: test concentration not given here
[9] = basal MM1S mitochondrial membrane potential changes, profiling panel, cell-based, JC-1 fluorescence, 24 h, 100 nL compound (AID 1170); details: higher = more signal; also: test concentration not given here
[10] = A549 lung cancer cell viability effects, profiling panel, resazurin fluorescence, 24 h, PK04 Diversity Set (AID 1171); details: higher = more signal, called active from +8 up or from −8 down; also: test concentration not given here
[11] = HepG2 liver cancer cell viability effects, profiling panel, resazurin fluorescence, 24 h, PK04 Diversity Set (AID 1172); details: higher = more signal; also: test concentration not given here
[12] = basal S. cerevisiae growth modulation, no modifier, primary screen, OD600, strain BY4716, 24 h, basal condition (AID 1173); details: OD600, 24 h, higher = more signal, called active from +8 up or from −8 down
[13] = MM1S myeloma cell viability, profiling panel, resazurin fluorescence, basal, 24 h, PK04 Diversity Set (AID 1174); details: higher = more signal, called active from +8 up or from −8 down;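 also: MM1S multiple myeloma cell line; test concentration not given here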
[14] = target: Dihydroorotate dehydrogenase (quinone), mitochondrial (Plasmodium falciparum (isolate 3D7)) (UniProt Q08210); experiment: PfDHODH enzyme inhibitors, primary screen, biochemical, C-terminal His tag, absorbance 600 nm (AID 1175); details: DCIP absorbance 600 nm, higher = more signal, called active from +8 up or from −8 down;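 also: recombinant parasite enzyme with a five histidine tag at its C terminus; test concentration not given here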
[15] = P. aeruginosa biofilm formation inhibitors, primary screen, strain PAO1, LB-PBS medium, absorbance 600 nm (AID 1176); also: test concentration not given here; details: P. aeruginosa PAO1 growth/biofilm, A600, 12 h; higher = more signal
[16] = S. cerevisiae RM11-1a growth modifiers, primary screen, strain RM11-1a, OD600, basal, 24 h (AID 1177); details: OD600, 24 h, higher = more signal, called active from +8 up or from −8 down;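 also: cultures grown under basal conditions with no added stressor; test concentration not given here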
[17] = E. coli acrAB mutant growth effects, primary screen, E. coli filamentation inducers, strain DRC39, OD650, 24 h (AID 1178); details: higher = more signal, called active from +8 up or from −8 down;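 also: growth measured as culture turbidity by optical density at 650 nm; test concentration not given here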
[18] = E. coli acrAB mutant growth effects, primary screen, E. coli filamentation inducers, strain DRC39, OD650, 48 h (AID 1179);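 also: screen aims at cell division blockers that make cells filament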; details: E. coli DRC39 delta-acrAB growth, higher = more signal, called active from +8 up or from −8 down
[19] = RPMI8226 myeloma cell viability, profiling panel, resazurin fluorescence, basal, 24 h, PK04 Diversity Set (AID 1180); details: higher = more signal;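 also: RPMI8826 multiple myeloma cell line at 5000 cells per well; test concentration not given here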
[20] = target: E3 ubiquitin-protein ligase XIAP (Homo sapiens) (UniProt P98170); experiment: XIAP binders, primary screen, biophysical, small-molecule microarray, fluorescence 635 nm (AID 1181); details: small-molecule microarray binding, higher = more signal;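 also: score merges 667 nm emission and signal to noise over triplicate slides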
E3 ubiquitin-protein ligase XIAP (Homo sapiens), sequence (P98170 whole entry, looked up): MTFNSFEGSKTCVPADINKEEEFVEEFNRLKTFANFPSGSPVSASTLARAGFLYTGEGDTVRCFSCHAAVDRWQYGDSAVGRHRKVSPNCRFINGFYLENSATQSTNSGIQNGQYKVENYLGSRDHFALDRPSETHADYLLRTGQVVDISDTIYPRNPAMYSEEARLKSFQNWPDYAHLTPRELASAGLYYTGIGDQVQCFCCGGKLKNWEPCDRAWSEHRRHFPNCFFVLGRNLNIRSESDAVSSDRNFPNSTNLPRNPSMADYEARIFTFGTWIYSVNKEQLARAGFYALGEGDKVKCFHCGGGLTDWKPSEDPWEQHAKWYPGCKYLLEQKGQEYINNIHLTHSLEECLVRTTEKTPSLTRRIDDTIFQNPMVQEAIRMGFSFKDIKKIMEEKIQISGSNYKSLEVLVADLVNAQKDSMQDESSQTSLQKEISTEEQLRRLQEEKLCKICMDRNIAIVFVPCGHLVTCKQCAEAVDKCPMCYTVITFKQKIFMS

Dihydroorotate dehydrogenase (quinone), mitochondrial (Plasmodium falciparum (isolate 3D7)), sequence (Q08210 whole entry, looked up): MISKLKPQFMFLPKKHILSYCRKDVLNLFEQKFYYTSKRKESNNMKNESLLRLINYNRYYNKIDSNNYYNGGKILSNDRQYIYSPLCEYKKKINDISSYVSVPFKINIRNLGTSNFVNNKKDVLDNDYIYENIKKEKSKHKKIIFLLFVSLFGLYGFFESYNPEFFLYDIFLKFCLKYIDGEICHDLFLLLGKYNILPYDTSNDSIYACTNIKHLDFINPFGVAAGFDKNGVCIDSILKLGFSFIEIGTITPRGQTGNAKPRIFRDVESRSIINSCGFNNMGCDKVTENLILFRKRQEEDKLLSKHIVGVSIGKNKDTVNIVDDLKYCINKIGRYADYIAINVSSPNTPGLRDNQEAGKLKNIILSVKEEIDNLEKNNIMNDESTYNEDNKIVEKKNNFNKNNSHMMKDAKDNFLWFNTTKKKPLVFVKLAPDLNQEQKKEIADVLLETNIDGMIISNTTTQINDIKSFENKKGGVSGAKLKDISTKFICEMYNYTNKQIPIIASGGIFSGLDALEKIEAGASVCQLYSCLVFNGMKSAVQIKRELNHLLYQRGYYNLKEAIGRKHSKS

| Compound | z-score [1] | z-score [2] | z-score [3] | z-score [4] | z-score [5] | z-score [6] | z-score [7] | z-score [8] | z-score [9] | z-score [10] | z-score [11] | z-score [12] | z-score [13] | composite z-score [14] | z-score [15] | z-score [16] | z-score [17] | z-score [18] | z-score [19] | composite z-score [20] |
| --- | --- | --- | --- | --- | --- | --- | --- | --- | --- | --- | --- | --- | --- | --- | --- | --- | --- | --- | --- | --- |
| Cc1ccc(S[C@]2(C(=O)O)CC(=O)N(C3Cc4ccccc4C3)[C@@H]2c2ccc(CO)cc2)cc1 | -0.197 | 0.729 | -0.574 | -0.428 | -2.56 | 0.125 | -0.58 (inactive) | 0.522 | 0.353 | -0.831 (inactive) | -0.684 | -0.528 (inactive) | -0.444 (inactive) | -1.03 (inactive) | 1.15 (inactive) | -0.157 (inactive) | -0.185 (inactive) | -0.108 (inactive) | -0.396 | -0.205 |
| COC(=O)[C@@]1(Cc2ccccc2)[C@H]2c3cc(C(=O)N(C)C)n(CCN4CNCC4=O)c3C[C@H]2CN1C(=O)c1ccccc1 | 0.134 | -0.391 | 0.0701 | 0.0517 | -0.002 | 0.196 | -0.179 (inactive) | -0.874 | 1.46 | 0.293 (inactive) | 0.0001 | 1.13 (inactive) | -0.473 (inactive) | 0.0849 (inactive) | -0.0703 (inactive) | 0.0591 (inactive) | -0.459 (inactive) | -0.217 (inactive) | 0.432 | 0.404 |
| C=C(C)[C@@H]1CC=C(C(O)C2C=CC3C(=O)N(c4ccccc4)C(=O)C3N2Nc2ccccc2F)CC1 (stereo not given in full) | -0.644 | -0.466 | 0.27 | -2.18 | 0.123 | -1.05 | -1.74 (inactive) | -0.872 | -0.043 | -0.35 (inactive) | -0.91 | 0.966 (inactive) | -0.773 (inactive) | 1.63 (inactive) | 1.51 (inactive) | 2.01 (inactive) | -0.96 (inactive) | -0.829 (inactive) | -1.09 | 0.0806 |
| O=C1C=C(c2ccccc2)C(=O)c2ccc([C@H]3Oc4ccccc4S(=O)(=O)N4CCC[C@@H]34)cc21 | -0.309 | -0.319 | -1.07 | -3.23 | -4.03 | -3.82 | -1.83 (inactive) | -1.23 | -2.69 | -0.602 (inactive) | -0.337 | -18.1 (active) | -8.07 (active) | -5.82 (inactive) | 0.649 (inactive) | -0.801 (inactive) | 1.81 (inactive) | 0.587 (inactive) | -5.86 | -0.31 |
| COCCOC(=O)N1C(=O)[C@@]2(c3cc(C#CC4=CCCCC4)ccc31)[C@H](c1ccccc1OCCO)N1[C@H](c3ccccc3)[C@H](c3ccccc3)OC(=O)[C@H]1[C@@H]2C(=O)Nc1nc2ccccc2s1 | -0.0438 | 0.764 | 0.416 | -2.34 | -3.43 | -2.68 | 0.745 (inactive) | -0.759 | -1.08 | -0.0954 (inactive) | 0.322 | 0.357 (inactive) | -0.774 (inactive) | -0.291 (inactive) | 1.63 (inactive) | 1.12 (inactive) | -0.736 (inactive) | -0.3 (inactive) | -0.765 | 0.0304 |
| COc1ccc(CN(C2=CC[C@@]3(C(N)=O)C(=O)C(Cl)=C(Cl)C(=O)[C@@]3(C#N)C2)S(=O)(=O)c2ccc(Br)cc2)cc1 | 0.236 | 0.167 | 0.0144 | -3.34 | -1.66 | -2.16 | -0.689 (inactive) | -0.885 | -2.06 | -1.12 (inactive) | -0.275 | -1.2 (inactive) | -2.88 (inactive) | -4.12 (inactive) | 0.481 (inactive) | -0.96 (inactive) | 0.506 (inactive) | 0.575 (inactive) | -1.18 | 0.0937 |
| O=c1n(-c2ccccc2)c(=O)n2n1CC(COc1ccccc1)=C([C@H](O)CCc1ccccc1)[C@@H]2CO | -0.0498 | 0.725 | 0.787 | -1.44 | -2.34 | -1.2 | 0.0027 (inactive) | 0.0482 | -1.98 | -0.962 (inactive) | -0.633 | -2.28 (inactive) | -0.83 (inactive) | -1.09 (inactive) | -0.0126 (inactive) | -3.02 (inactive) | 1.24 (inactive) | 0.395 (inactive) | -0.0454 | -0.472 |
| COc1ccc(-c2cc3c(c(CCc4ccccc4)n2)[Si](C(C)C)(C(C)C)OC3)cn1 | 0.342 | -0.171 | -0.999 | -1.68 | -2.05 | -0.911 | -0.315 (inactive) | -0.738 | -0.24 | 2.35 (inactive) | 1.09 | 0.0476 (inactive) | 0.42 (inactive) | -0.319 (inactive) | -1.29 (inactive) | 0.817 (inactive) | 0.152 (inactive) | 0.469 (inactive) | 1.18 | 0.136 |
| O=C1O[C@@H](c2ccccc2)[C@@H](c2ccccc2)N2[C@@H](c3ccc(O)cc3)[C@]3(C(=O)Nc4ccc(C#CC5=CCCCC5)cc43)[C@@H](C(=O)NC[C@H](O)c3ccccc3)[C@H]12 | 0.0793 | 0.294 | -1.86 | -3.33 | -4.54 | -2.26 | 1.33 (inactive) | -1.06 | -1.1 | -1.49 (inactive) | -0.705 | -0.593 (inactive) | -3.09 (inactive) | -0.609 (inactive) | 1.6 (inactive) | 2.43 (inactive) | 0.0087 (inactive) | 0.939 (inactive) | -6.69 | -0.0397 |
